The results in this text go back to PubChem BioAssay (EPA / NIEHS).

The source made the active and inactive calls. The calls were made as follows: active = hit-call score of the fitted dose curve at least 0.9, where 1 is the maximum; inactive = score below 0.9.

The target in the assay is CCAAT/enhancer-binding protein beta (Homo sapiens) (UniProt P17676). Kind of assay: ATG_C_EBP_CIS: Attagene CIS-FACTORIAL HepG2 Assay for human CCAAT/Enhancer Binding Protein (C/EBP) beta (AID 2282927). Conditions: HepG2 Attagene cis-factorial transcription factor reporter; actives raise or lower the signal. How it is done: ATG_CIS is a cell-based, multiplexed-readout assay that uses HepG2, a human liver cell line, with measurements taken at 24 hours after chemical dosing in a 24-well plate.ATG_C_EBP_CIS is one of 52 assay component(s) measured or calculated from the ATG_CIS assay. It is designed to make measurements of mRNA induction, a form of inducible reporter, as detected with fluorescence intensity signals by Reverse transcription polymerase chain reaction (RT-PCR) and Capillary electrophoresis technology.Data from the assay component ATG_C_EBP_CIS was analyzed into 1 assay endpoint. This assay endpoint, ATG_C_EBP_CIS, was analyzed with bidirectional fitting relative to DMSO as the negative control and baseline of activity. Using a type of inducible reporter, measures of mRNA for gain or loss-of-signal activity can be used to understand the reporter gene at the transcription factor-level as they relate to the gene CEBPB. Furthermore, this assay endpoint can be referred to as a primary readout, because this assay has produced multiple assay endpoints where this one serves a reporter gene function. To generalize the intended target to other relatable targets, this assay endpoint is annotated to the dna binding intended target family, where the subfamily is basic leucine zipper.
Chain of CCAAT/enhancer-binding protein beta (Homo sapiens) (P17676 whole entry, looked up): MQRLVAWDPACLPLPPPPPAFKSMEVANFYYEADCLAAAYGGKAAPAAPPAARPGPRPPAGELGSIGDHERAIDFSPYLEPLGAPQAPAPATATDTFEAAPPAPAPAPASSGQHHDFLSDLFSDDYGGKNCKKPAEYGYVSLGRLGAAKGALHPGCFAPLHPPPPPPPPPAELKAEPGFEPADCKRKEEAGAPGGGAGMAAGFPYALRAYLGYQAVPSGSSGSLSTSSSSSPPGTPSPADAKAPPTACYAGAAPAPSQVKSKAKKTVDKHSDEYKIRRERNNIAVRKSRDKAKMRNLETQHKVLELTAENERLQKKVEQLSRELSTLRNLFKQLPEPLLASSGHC
Human liver HepG2 cells are transiently transfected with multiple reporter transcription units (MRTUs) in 6-well plates using FuGene 6 reagent (Roche; 3 ml FuGene/1 mg DNA). The MRTU constructs are regulated by a cis-regulating element (promoter). […] A major difference between the CIS and TRANS system is that in CIS activities of endogenous TFs are measured, whereas the TRANS assay evaluates changes in activities of exogenous, chimeric NR-Gal4 proteins. […] At the end of 24 hour incubation, total RNA was isolated using TriZol reagent (Invitrogen). The isolated RNA is then reverse-transcribed using oligo(dT) primer and Mo-MLV reverse transcriptase (Invitrogen) with DNAse I (Ambion) treatment for 30 min. The one-tenth of the produced cDNA was amplified by PCR using Taq DNA polymerase (Invitrogen) and two reporter sequence-specific primers. The PCR products were fluorescently labeled by primer extension with 6-arboxyfluorescein (6-FAM) 5'-labeled reporter sequence-specific primer (2 min at 95 C, 20 s at 68 C and 10 min at 72 C) and these products were digested with 5U of HpaI (New England Biolabs) for 2h at 37 C. The fragments were purified using Qiaquick PCR columns (Qiagen), analyzed on an ABI 3130xL genetic analyzer (Applied Biosystems) with peak positions identified by using a set of X-rhodamine (ROX)-labeled MapMarker1000 molecular weight standards (BioVentures). The raw capillary electrophoresis data was processed using Attagraph software (Attagene).
On to `N#Cc1ccccc1N`, for which the outcome was inactive.

For `Nc1ccc(N)cc1`, the outcome was inactive.

`CN(N=O)C(N)=O`: the result was inactive.

Consider `CCOCn1c(-c2ccc(Cl)cc2)c(C#N)c(Br)c1C(F)(F)F`, for which the result was inactive.

`O=C(O)CC(O)(CC(=O)O)C(=O)O`: the outcome was inactive.

For the compound `CCCCN(CCCC)C(=S)S`, the outcome was inactive.

Consider `O=[N+]([O-])c1c2ccccc2cc2ccccc12`, for which the result was inactive.

On to `O=S(=O)(c1ccc(Cl)cc1)c1cc(Cl)c(Cl)cc1Cl`, for which the outcome was inactive.

Consider `Cl[C@H]1OCCO[C@@H]1Cl`, for which the result was inactive.

On to `O=C1c2ccccc2C(=O)C1C(=O)C(c1ccccc1)c1ccc(Cl)cc1` (stereo not given), for which the result was inactive.

Take `OC[P+](CO)(CO)CO`: the result was inactive.

For the compound `CC(C)CC(C)(c1ccc(O)cc1)c1ccc(O)cc1`, the outcome was inactive.

On to `Nc1ccc(-c2ccccc2)cc1`, for which the outcome was inactive.

In the case of `O=C(O)COc1ccc(Cl)cc1`, the result was inactive.

Take `C=CC(=O)OCC(COC(=O)C=C)(COC(=O)C=C)COC(=O)C=C`: the outcome was inactive.

For `NC(=O)CCl`, the outcome was inactive.

In the case of `CC(c1ccccc1)(c1ccc(O)cc1)c1ccc(O)cc1`, the outcome was inactive.

For the compound `[F][Sn]([c]1ccccc1)([c]1ccccc1)[c]1ccccc1`, the AC50 is 2.15 µM (active).

Take `O=C(NC(=O)c1c(F)cccc1F)Nc1ccc(Cl)cc1`: the result was inactive.

As for `CCOC(=O)C(SP(=S)(OC)OC)c1ccccc1` (stereo not given), the result was inactive.

Regarding `O=CCCl`, the AC50 is 25 µM (active).

`OCC(c1ccc(Cl)cc1)c1ccc(Cl)cc1`: the outcome was inactive.

With `COc1ccc([N+](=O)[O-])cc1O`, the outcome was inactive.

`CN(C)c1ccc(N=O)cc1`: the result was inactive.

For the compound `Cc1ccc(CCl)cc1`, the result was inactive.

As for `BrCCCCBr`, the outcome was inactive.

In the case of `C=CC(F)(C(F)(F)F)C(F)(F)C(F)(F)F` (stereo not given), the result was inactive.

Consider `Oc1c(Cl)cc(Cl)cc1Cl`, for which the result was inactive.

As to `CN(C)C(=S)S`, the outcome was inactive.

As for `O=C(NC(=O)c1c(F)cccc1F)Nc1cc(Cl)c(Oc2ncc(C(F)(F)F)cc2Cl)c(Cl)c1`, the outcome was inactive.

As for `CCOC(=O)CCN(SN(C)C(=O)Oc1cccc2c1OC(C)(C)C2)C(C)C`, the result was inactive.

As to `CN(N=O)c1ccc([N+](=O)[O-])cc1`, the outcome was inactive.

Consider `Cc1cc(Cl)ccc1OCCCC(=O)O`, for which the outcome was inactive.

As for `CC(C)(C)c1ccc(CCOc2ncnc3ccccc23)cc1`, the outcome was inactive.

As to `CC(C)(COCC1CO1)COCC1CO1` (stereo not given), the outcome was inactive.

As for `Cc1cc(C(F)(C(F)(F)F)C(F)(F)F)ccc1NC(=O)c1cccc(I)c1C(=O)NC(C)(C)CS(C)(=O)=O`, the result was inactive.

In the case of `CCOc1cc(C=O)ccc1O`, the result was inactive.

On to `CC[N+](CC)(CC)CC`, for which the result was inactive.

In the case of `O=S(=O)(Oc1ccc(Cl)cc1)c1ccc(Cl)cc1`, the result was inactive.

Turning to `Cc1cccc(C)c1NC(=O)CN1CCCC1=O`, the outcome was inactive.
